# Laboratory results: PubChem BioAssay (Tox21)
# “And” between values parts separate entries of the source, which are not always exact repeats. Equal entries are not always repeated. Results filed as inconclusive are left out. A call without a number means that no potency is given here. Values without a mark were called inactive. The source made the active and inactive calls. Calls come from the whole dose curve; as a rule, active = well fitted curve in the direction sought with a large enough effect in the repeat runs; inconclusive = weak or mixed curves; inactive = no such curve, though single readings can be large; an effect the other way counts as inactive or inconclusive. Starred links: 1 amine or outer side, 2 acyl side, 3 side chain; linkers in the order of their positions; H or OH if unused. Positions of bridges follow the written chain, without caps; N, C: chain ends. Non-standard residues stand in square brackets, D forms with d. Residues, ends and D or L forms follow the SMILES beside them. Chains are numbered I, II in the order given. Actinocin(9to1) = Cc1c2oc3c(C)ccc(C(=O)[*:1])c3nc-2c(C(=O)[*:2])c(N)c1=O; NMeV = CN[C@H](C(=O)O)C(C)C; Sar = CNCC(=O)O
# Molecular target: Voltage-gated inwardly rectifying potassium channel KCNH2 (Homo sapiens) (UniProt Q12809)
# Sequence (Q12809 whole entry, looked up): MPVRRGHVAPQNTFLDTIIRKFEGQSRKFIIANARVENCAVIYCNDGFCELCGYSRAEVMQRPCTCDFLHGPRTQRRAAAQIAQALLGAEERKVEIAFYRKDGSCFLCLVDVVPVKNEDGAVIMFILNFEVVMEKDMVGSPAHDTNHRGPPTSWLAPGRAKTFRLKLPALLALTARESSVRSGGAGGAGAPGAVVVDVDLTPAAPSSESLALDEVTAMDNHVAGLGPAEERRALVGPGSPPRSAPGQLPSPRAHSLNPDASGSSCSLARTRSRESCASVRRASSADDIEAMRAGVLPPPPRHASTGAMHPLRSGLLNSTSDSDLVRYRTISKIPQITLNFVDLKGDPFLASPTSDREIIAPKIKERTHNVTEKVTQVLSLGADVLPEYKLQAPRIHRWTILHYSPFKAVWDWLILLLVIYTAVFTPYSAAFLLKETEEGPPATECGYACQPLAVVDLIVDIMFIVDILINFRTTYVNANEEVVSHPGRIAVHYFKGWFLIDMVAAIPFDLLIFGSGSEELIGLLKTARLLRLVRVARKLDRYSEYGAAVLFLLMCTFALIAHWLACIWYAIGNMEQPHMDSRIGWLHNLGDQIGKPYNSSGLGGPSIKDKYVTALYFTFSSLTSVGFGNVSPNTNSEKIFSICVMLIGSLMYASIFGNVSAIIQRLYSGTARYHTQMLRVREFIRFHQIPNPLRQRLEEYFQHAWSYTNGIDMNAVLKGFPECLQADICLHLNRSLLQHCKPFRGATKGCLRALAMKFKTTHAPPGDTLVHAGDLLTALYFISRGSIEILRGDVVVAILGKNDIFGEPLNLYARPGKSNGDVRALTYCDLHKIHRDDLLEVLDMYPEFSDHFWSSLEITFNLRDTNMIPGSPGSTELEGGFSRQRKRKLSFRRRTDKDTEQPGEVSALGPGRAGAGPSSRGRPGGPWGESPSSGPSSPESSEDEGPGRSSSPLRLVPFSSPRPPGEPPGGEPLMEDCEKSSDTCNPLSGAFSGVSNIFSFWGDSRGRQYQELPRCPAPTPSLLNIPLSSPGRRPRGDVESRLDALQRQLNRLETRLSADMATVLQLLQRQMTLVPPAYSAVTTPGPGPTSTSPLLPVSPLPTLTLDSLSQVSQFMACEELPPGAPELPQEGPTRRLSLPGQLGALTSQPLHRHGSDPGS
# Experiment: Human Ether-a-go-go-Related Gene (hERG) channel small molecule antagonists: fluorescence cell-based qHTS assay (AID 1671200);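 for activity change, negative = inhibition: hERG-expressing U2OS cells given a thallium stimulus after FluxOR II dye loading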
# Settings: hERG-U2OS cells, FluxOR thallium flux fluorescence; series mostly up to 76.8 µM
# In short: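 Channel function was assessed by thallium flux. Cells seeded the previous day and kept at 37 C took up FluxOR II dye over 1 h in the dark at room temperature, then sat another 10 min before stimulation.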
# Note: nearly all actives have a fitted effect of over 50% in size.
# Potency is the fitted concentration of half-maximal effect.
SMILES,Potency,"activity change, negative = inhibition"
CCOc1ccc2c(c1)C(C)=CC(C)(C)N2,inactive,
CCCCCCCCCCCCc1ccccc1O,inactive,
Cc1occc(=O)c1OC(=O)C(C)C,inactive,
Cc1cc(C2(c3cc(C)c(O)cc3C)OS(=O)(=O)c3ccccc32)c(C)cc1O,inactive,
NC(Cc1ccc(Cl)cc1)C(=O)O (centres undefined),,10.3% [at 0.29 µM]
c1cc(C(c2ccc(OCC3CO3)cc2)C(c2ccc(OCC3CO3)cc2)c2ccc(OCC3CO3)cc2)ccc1OCC1CO1 (centres undefined),inactive,
C1COC(NC(C2CC2)C2CC2)=N1,inactive,
CC(C)CCCCCCc1ccc(O)cc1,39.6 µM (active),
CC(C)(O)CCC(C)(C)O,inactive,
CCC(=O)/C=C/C1C(C)=CCCC1(C)C (centres undefined),inactive,
O=Nc1ccc(Nc2ccccc2)cc1,inactive,
CC(C)(C)c1cc(C(C)(C)C)c(O)c(C(C)(C)C)c1,7.76 µM (active),
CCCC(=O)c1ccccc1,inactive,

# Molecular target: Cytochrome P450 3A4 (Homo sapiens) (UniProt P08684)
# Sequence (P08684 whole entry, looked up): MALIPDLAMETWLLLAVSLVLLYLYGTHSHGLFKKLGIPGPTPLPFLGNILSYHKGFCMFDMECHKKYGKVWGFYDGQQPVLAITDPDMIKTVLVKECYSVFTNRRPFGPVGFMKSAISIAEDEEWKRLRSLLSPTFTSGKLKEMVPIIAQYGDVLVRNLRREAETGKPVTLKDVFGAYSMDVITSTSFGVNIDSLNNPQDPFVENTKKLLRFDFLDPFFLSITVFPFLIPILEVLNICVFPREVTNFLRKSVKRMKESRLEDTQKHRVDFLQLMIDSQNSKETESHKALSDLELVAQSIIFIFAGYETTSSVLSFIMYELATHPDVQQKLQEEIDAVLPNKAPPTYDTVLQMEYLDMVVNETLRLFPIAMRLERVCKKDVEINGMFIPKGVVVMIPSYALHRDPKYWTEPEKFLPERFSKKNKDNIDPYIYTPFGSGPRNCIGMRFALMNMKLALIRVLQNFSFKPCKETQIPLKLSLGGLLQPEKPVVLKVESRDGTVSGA
# Experiment: Cytochrome P450 Family 3 Subfamily A Member 4 (CYP3A4) small molecule antagonists: luciferase reporter qHTS assay (AID 1671201)
# Settings: P450-Glo CYP3A4 enzyme, luciferin luminescence, 1 h; series mostly up to 115 µM
# In short: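 Compounds in DMSO were pin-transferred onto CYP3A4 enzyme-substrate mix and held 10 min at room temperature. NADPH regenerating solution started the reaction for 1 h; luciferin detection reagent stopped it, and luminescence was read after 20 min.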
SMILES,Potency,"activity change, negative = inhibition"
CCN(CC)C(=O)Nc1ccc(OCC(O)CNC(C)(C)C)c(C(C)=O)c1 (centres undefined),inactive,
CCOc1ccccc1C(N)=O,inactive,
CC(=O)Nc1ccc(C(=O)CCl)cc1,inactive,
c1ccc2c(c1)-c1cccc3c1c-2cc1ccccc13,inactive,
NCCO,inactive,
CC(=O)OCCOCCOCCOC(C)=O,inactive,
CCCCCCCCCCCCCCCCCl,,3.48% [at 23.6 µM]
O=C(Nc1ccccc1SSc1ccccc1NC(=O)c1ccccc1)c1ccccc1,2.01 µM (active) and 5.03 µM (active),
CC(COc1ccccc1)N(CCCl)Cc1ccccc1 (centres undefined),inactive,
Nc1ccc2cc3ccccc3cc2c1,9.1 µM (active) and 12.6 µM (active),
Nc1nc(=S)c2[nH]cnc2[nH]1,inactive,
O=C(O)c1cn(-c2ccc(F)cc2)c2cc(N3CCNCC3)c(F)cc2c1=O,inactive,
BrC1CCC(Br)C(Br)CCC(Br)C(Br)CCC1Br (centres undefined),1.41 µM (active) and 1.51 µM (active),
CC(C)(C)c1ccc(O)c(C(C)(C)C)c1,35.6 µM (active),
O=C1NCC2(CCN(CCc3ccccc3)CC2)O1,inactive,
OCCN1CCNCC1,inactive,
O=C(O)CCc1ccccc1,inactive,
COC(=O)c1cccc(C(=O)OC)c1,inactive,

SMILES,Potency,"activity change, negative = inhibition"
COc1cc(C(=S)N2CCOCC2)ccc1O,inactive,
CC(C)C(=O)c1c(C(C)C)nn2ccccc12,inactive,
"Cc1c2oc3c(C)ccc(C(=O)N[C@@H]4C(=O)N[C@H](C(C)C)C(=O)N5CCC[C@H]5C(=O)N(C)CC(=O)N(C)[C@@H](C(C)C)C(=O)O[C@@H]4C)c3nc-2c(C(=O)N[C@@H]2C(=O)N[C@H](C(C)C)C(=O)N3CCC[C@H]3C(=O)N(C)CC(=O)N(C)[C@@H](C(C)C)C(=O)O[C@@H]2C)c(N)c1=O (I: T[dV]P[Sar][NMeV] / II: T[dV]P[Sar][NMeV]; ester I:1-I:C, II:1-II:C; linker I:N-II:N via Actinocin(9to1))",inactive,
CCOc1ccc2c(c1)C(C)=CC(C)(C)N2,12.6 µM (active) and 17.8 µM (active),
CCCCCCCCCCCCc1ccccc1O,31.3 µM (active) and 63.3 µM (active),
Cc1occc(=O)c1OC(=O)C(C)C,inactive,
Cc1cc(C2(c3cc(C)c(O)cc3C)OS(=O)(=O)c3ccccc32)c(C)cc1O,2 µM (active) and 2.52 µM (active),
NC(Cc1ccc(Cl)cc1)C(=O)O (centres undefined),,0.0907% [at 0.435 µM]
c1cc(C(c2ccc(OCC3CO3)cc2)C(c2ccc(OCC3CO3)cc2)c2ccc(OCC3CO3)cc2)ccc1OCC1CO1 (centres undefined),inactive,
C1COC(NC(C2CC2)C2CC2)=N1,inactive,
CC(C)CCCCCCc1ccc(O)cc1,16.2 µM (active),
CC(C)(O)CCC(C)(C)O,inactive,
CCn1cc(C(=O)O)c(=O)c2cc(F)c(N3CCNC(C)C3)c(F)c21 (centres undefined),inactive,
CCC(=O)/C=C/C1C(C)=CCCC1(C)C (centres undefined),71.2 µM (active) and 20 µM (active),
O=Nc1ccc(Nc2ccccc2)cc1,8.99 µM (active) and 12.6 µM (active),
CC(C)(C)c1cc(C(C)(C)C)c(O)c(C(C)(C)C)c1,inactive,
CCN1CCCC1CNC(=O)c1cc(S(=O)(=O)CC)c(N)cc1OC (centres undefined),inactive,
CCCC(=O)c1ccccc1,inactive,
